Screen size: about 5,500 compounds; about 2,000 (36%) were called active. About 18% were inconclusive and are not listed. Cut-off read from the data, not from the text of the source: active = normalized growth mostly below about 0.91 (no sharp cut-off); inconclusive = no clear call, values can overlap the other calls; inactive = mostly above about 0.92. The list shows a part of the results.
Assay: chemical genetic growth profiling, strain panel (AID 1159580);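 note: tested at 20 µM; growth read once vehicle control cultures reached saturation at 30 °C; 1 = growth at the plate median or of vehicle wells; lower values mean less growth of the strain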
Conditions: S. cerevisiae deletion strains, growth OD

Measured: normalized growth

CN1CCN(CC/C=C2/c3ccccc3Sc3ccc(S(=O)(=O)N(C)C)cc32)CC1
inactive: locus YAL040C, strain CLN3, stronger effect = lower value 0.997 | locus YCL061C, strain MRC1 (second series), stronger effect = lower value 1 | locus YDR363W, strain ESC2, stronger effect = lower value 0.983 | locus YER002W, strain NOP16, stronger effect = lower value 1.03 | locus YGR229C, strain SMI1, stronger effect = lower value 0.99 | locus YJR075W, strain HOC1, stronger effect = lower value 0.993 | locus YMR307W, strain GAS1, stronger effect = lower value 0.999 | locus YNL153C, strain GIM3, stronger effect = lower value 1.02 | locus YNL175C, strain NOP13, stronger effect = lower value 1.03 | locus YNL197C, strain WHI3, stronger effect = lower value 1.02 | locus YNL224C, strain SQS1, stronger effect = lower value 1.04 | locus YNL322C, strain KRE1, stronger effect = lower value 0.967 | locus YOR083W, strain WHI5 (second series), stronger effect = lower value 1.05 | locus YPL055C, strain LGE1, stronger effect = lower value 0.989

— PubChem BioAssay AID1159580 (chemical genetic matrix, 2015)
